Results on 7 sequences are retold here after publication PMC7862700, “An all-to-all approach to the identification of sequence-specific readers for epigenetic DNA modifications on cytosine”.

What all share (experiment): DAPPL (digital affinity profiling via proximity ligation, sequencing); 10 mM Tris-HCl pH 7.5, 50 mM NaCl, 1 mM DTT, 4% glycerol, room temperature, 30 min; GST-TFs on glutathione beads, 16-mer random dsDNA library, 0.1% formaldehyde crosslink after washing; high values mean tight binding
What all share (settings): protein: recombinant; tags: N-terminal GST; dsDNA, one strand shown

One test deals with T1, ERF (Homo sapiens, UniProt P50548 1-548).
T1 sequence: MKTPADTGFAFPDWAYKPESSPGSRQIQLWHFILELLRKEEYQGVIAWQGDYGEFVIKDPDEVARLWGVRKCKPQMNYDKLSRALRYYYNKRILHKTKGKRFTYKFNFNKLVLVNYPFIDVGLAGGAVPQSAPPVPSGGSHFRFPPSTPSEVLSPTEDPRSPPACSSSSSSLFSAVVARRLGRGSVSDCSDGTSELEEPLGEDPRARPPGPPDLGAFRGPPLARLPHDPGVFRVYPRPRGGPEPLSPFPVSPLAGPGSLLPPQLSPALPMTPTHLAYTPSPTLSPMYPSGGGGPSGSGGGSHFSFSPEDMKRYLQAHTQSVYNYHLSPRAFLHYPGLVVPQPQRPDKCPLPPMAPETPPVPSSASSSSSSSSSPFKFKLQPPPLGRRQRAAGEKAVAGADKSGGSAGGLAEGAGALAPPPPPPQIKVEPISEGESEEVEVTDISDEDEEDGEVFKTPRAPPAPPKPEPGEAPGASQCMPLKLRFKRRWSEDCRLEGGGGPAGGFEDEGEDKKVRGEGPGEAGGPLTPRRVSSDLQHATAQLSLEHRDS
An outline of the steps:
(§1)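 Pools were built from human transcription factors expressed in yeast as GST fusions, captured on glutathione beads and DNA-barcoded, along with a tag-only sample. Incubation with 200 nmole of a 16-mer random double-stranded DNA library lasted 30 min at room temperature in Tris/NaCl/DTT/glycerol buffer, and was followed by washing, 0.1% formaldehyde crosslinking, proximity ligation, PCR amplification and Illumina NextSeq500 sequencing. Binding signal is the quotient of each hexamer's read frequency for a factor and its frequency for the tag-only sample.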

For a further test, the target named is T2, ETV3L (Homo sapiens, UniProt Q6ZN32 1-361).
T2 sequence: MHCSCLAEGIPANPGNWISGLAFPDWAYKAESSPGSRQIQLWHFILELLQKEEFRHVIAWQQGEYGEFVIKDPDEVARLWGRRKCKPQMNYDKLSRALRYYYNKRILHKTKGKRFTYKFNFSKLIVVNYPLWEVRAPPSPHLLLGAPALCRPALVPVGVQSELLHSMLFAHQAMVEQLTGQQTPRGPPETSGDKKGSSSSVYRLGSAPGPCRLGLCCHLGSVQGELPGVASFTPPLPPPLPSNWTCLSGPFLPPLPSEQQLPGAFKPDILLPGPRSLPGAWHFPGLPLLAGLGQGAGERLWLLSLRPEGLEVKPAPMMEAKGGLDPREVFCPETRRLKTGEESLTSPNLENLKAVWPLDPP
An outline of the steps: as §1

In another test the target is T3, ETS2 (Homo sapiens, UniProt P15036 1-469).
T3 sequence: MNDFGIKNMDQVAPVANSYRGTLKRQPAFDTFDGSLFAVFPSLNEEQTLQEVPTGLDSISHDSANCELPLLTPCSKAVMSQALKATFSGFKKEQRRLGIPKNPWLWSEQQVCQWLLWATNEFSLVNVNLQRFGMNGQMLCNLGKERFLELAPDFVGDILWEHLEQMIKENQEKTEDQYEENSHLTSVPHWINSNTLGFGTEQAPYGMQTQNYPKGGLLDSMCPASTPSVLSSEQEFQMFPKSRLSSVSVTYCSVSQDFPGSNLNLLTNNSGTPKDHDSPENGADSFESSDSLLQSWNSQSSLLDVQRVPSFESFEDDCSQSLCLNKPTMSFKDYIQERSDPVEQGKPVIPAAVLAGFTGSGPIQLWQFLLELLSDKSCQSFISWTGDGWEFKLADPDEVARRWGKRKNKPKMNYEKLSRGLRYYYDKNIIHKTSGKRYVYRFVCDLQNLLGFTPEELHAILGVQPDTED
An outline of the steps:
as §1

A further test addresses T4, SPDEF (Homo sapiens, UniProt O95238 1-335).
T4 sequence: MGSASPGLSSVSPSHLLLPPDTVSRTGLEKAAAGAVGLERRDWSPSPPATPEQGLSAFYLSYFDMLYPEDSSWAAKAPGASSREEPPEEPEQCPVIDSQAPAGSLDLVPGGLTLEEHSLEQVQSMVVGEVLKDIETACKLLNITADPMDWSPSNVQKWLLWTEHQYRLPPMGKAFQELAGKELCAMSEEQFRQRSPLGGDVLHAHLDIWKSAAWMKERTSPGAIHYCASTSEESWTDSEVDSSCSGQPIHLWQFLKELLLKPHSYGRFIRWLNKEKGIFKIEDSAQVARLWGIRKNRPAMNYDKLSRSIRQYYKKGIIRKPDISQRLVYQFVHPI
Summed up:
as §1

Another test concerns the target T5, ETV7 (Homo sapiens, UniProt Q9Y603 1-341).
T5 sequence: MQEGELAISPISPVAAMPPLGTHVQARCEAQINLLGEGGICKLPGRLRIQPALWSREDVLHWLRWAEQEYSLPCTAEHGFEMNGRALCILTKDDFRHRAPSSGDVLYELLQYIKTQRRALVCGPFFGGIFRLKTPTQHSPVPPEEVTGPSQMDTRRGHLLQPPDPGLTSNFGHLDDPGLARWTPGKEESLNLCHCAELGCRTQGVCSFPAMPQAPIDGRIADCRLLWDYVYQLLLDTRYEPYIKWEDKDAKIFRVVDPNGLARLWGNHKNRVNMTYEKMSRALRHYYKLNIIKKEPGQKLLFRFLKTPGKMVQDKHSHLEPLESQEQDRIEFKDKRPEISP
An outline of the steps: as §1

The next test concerns the target T6, ELF5 (Homo sapiens, UniProt Q9UKW6-2 1-255).
T6 sequence: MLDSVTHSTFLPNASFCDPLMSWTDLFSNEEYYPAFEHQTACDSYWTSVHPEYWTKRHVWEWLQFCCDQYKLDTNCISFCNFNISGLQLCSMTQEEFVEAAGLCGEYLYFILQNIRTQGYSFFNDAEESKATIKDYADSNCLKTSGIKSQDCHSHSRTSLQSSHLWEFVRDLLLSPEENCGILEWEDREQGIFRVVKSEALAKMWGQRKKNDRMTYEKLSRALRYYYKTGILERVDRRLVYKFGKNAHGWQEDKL
An outline of the steps: as §1

In a further test the target is T7, ETV3 (Homo sapiens, UniProt P41162-2 1-143).
T7 sequence: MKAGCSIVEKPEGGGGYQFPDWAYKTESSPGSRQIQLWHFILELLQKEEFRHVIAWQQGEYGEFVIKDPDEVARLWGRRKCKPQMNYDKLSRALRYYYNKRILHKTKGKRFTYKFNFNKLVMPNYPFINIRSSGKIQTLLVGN
Summed up: as §1

For a further test, the target named is ETV6 (Homo sapiens, UniProt P41212 1-452). Summed up:
as §1

ETV6, sequence (P41212 whole entry): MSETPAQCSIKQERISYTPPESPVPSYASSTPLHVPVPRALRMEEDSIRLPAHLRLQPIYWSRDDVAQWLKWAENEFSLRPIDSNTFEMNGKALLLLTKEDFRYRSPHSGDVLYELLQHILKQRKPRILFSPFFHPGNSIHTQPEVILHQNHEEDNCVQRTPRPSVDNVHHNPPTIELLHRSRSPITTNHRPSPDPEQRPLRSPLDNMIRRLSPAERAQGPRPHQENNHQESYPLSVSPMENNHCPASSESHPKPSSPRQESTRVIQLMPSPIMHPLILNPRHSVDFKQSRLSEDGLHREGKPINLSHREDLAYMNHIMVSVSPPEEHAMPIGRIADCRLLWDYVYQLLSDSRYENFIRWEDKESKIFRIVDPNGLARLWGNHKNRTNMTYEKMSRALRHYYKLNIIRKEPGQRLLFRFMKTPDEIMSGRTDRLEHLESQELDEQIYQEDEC

As for ATTAAG, the binding signal with ERF was 1.16 fold enrichment (6-mer frequency, TF over GST control); with ETV3L, 1.09 fold enrichment (6-mer frequency, TF over GST control); with ETS2, 1.01 fold enrichment (6-mer frequency, TF over GST control); with SPDEF, 1.13 fold enrichment (6-mer frequency, TF over GST control); with ETV7, 1.12 fold enrichment (6-mer frequency, TF over GST control); with ELF5, 1.02 fold enrichment (6-mer frequency, TF over GST control). Also, the binding signal with ETV3 is 1.04 fold enrichment (6-mer frequency, TF over GST control); with ETV6, 1.11 fold enrichment (6-mer frequency, TF over GST control).

Take CGTCAA: the binding signal was 1.13 fold enrichment (6-mer frequency, TF over GST control) in the test with ERF; 1.09 fold enrichment (6-mer frequency, TF over GST control) with ETV3L; 1.16 fold enrichment (6-mer frequency, TF over GST control) in the test with ETS2; 1.15 fold enrichment (6-mer frequency, TF over GST control) with SPDEF; 1.09 fold enrichment (6-mer frequency, TF over GST control) with ETV7; 1.08 fold enrichment (6-mer frequency, TF over GST control) in the test with ELF5. The binding signal is 1.06 fold enrichment (6-mer frequency, TF over GST control) with ETV3 and 1.15 fold enrichment (6-mer frequency, TF over GST control) in the test with ETV6.

CTGGCA: the binding signal was 1.28 fold enrichment (6-mer frequency, TF over GST control) with ERF; 1.27 fold enrichment (6-mer frequency, TF over GST control) in the test with ETV3L; 1.25 fold enrichment (6-mer frequency, TF over GST control) with ETS2; 1.13 fold enrichment (6-mer frequency, TF over GST control) with SPDEF; 1.4 fold enrichment (6-mer frequency, TF over GST control) in the test with ETV7; 1.19 fold enrichment (6-mer frequency, TF over GST control) with ELF5. For the same sequence, the binding signal with ETV3 was 1.2 fold enrichment (6-mer frequency, TF over GST control); with ETV6, 1.28 fold enrichment (6-mer frequency, TF over GST control).

Consider TAACTC, for which the binding signal is 1.29 fold enrichment (6-mer frequency, TF over GST control) in the test with ERF; 1.12 fold enrichment (6-mer frequency, TF over GST control) with ETV3L; 1.25 fold enrichment (6-mer frequency, TF over GST control) in the test with ETS2; 1.23 fold enrichment (6-mer frequency, TF over GST control) in the test with SPDEF; 1.22 fold enrichment (6-mer frequency, TF over GST control) in the test with ETV7; 1.16 fold enrichment (6-mer frequency, TF over GST control) with ELF5. The binding signal is 1.25 fold enrichment (6-mer frequency, TF over GST control) in the test with ETV3 and 1.3 fold enrichment (6-mer frequency, TF over GST control) with ETV6.

Take ATTTTC: the binding signal is 1.38 fold enrichment (6-mer frequency, TF over GST control) in the test with ERF; 1.42 fold enrichment (6-mer frequency, TF over GST control) with ETV3L; 1.43 fold enrichment (6-mer frequency, TF over GST control) with ETS2; 1.34 fold enrichment (6-mer frequency, TF over GST control) with SPDEF; 1.39 fold enrichment (6-mer frequency, TF over GST control) in the test with ETV7; 1.61 fold enrichment (6-mer frequency, TF over GST control) with ELF5. The binding signal with ETV3 was 1.42 fold enrichment (6-mer frequency, TF over GST control); with ETV6 it was 1.43 fold enrichment (6-mer frequency, TF over GST control).

With TTCCCC, the binding signal with ERF is 1.46 fold enrichment (6-mer frequency, TF over GST control); in the test with ETV3L, 1.69 fold enrichment (6-mer frequency, TF over GST control); with ETS2, 1.64 fold enrichment (6-mer frequency, TF over GST control); in the test with SPDEF, 1.43 fold enrichment (6-mer frequency, TF over GST control); in the test with ETV7 it was 1.43 fold enrichment (6-mer frequency, TF over GST control); with ELF5 it was 2.17 fold enrichment (6-mer frequency, TF over GST control). Besides, the binding signal is 1.89 fold enrichment (6-mer frequency, TF over GST control) with ETV3 and 1.73 fold enrichment (6-mer frequency, TF over GST control) in the test with ETV6.

As to AAATGG, the binding signal was 1.49 fold enrichment (6-mer frequency, TF over GST control) in the test with ERF; 1.54 fold enrichment (6-mer frequency, TF over GST control) with ETV3L; 1.54 fold enrichment (6-mer frequency, TF over GST control) with ETS2; 1.41 fold enrichment (6-mer frequency, TF over GST control) with SPDEF; 1.38 fold enrichment (6-mer frequency, TF over GST control) in the test with ETV7; 1.52 fold enrichment (6-mer frequency, TF over GST control) with ELF5. Besides, the binding signal is 1.5 fold enrichment (6-mer frequency, TF over GST control) with ETV3 and 1.47 fold enrichment (6-mer frequency, TF over GST control) in the test with ETV6.
